Results on 37 compounds are retold here after PubChem BioAssay AID1117353 (Cheminformatics & Chemogenomics Research Group (CCRG), …, 2015).

Each structure is given as a SMILES string. Values without a mark were called inactive. Active and inactive are the calls of the source. Rule as the data show it: active = inhibition above about 50%; inactive = the rest.

Vascular endothelial growth factor receptor 2 (Homo sapiens), sequence (P35968 whole entry, looked up): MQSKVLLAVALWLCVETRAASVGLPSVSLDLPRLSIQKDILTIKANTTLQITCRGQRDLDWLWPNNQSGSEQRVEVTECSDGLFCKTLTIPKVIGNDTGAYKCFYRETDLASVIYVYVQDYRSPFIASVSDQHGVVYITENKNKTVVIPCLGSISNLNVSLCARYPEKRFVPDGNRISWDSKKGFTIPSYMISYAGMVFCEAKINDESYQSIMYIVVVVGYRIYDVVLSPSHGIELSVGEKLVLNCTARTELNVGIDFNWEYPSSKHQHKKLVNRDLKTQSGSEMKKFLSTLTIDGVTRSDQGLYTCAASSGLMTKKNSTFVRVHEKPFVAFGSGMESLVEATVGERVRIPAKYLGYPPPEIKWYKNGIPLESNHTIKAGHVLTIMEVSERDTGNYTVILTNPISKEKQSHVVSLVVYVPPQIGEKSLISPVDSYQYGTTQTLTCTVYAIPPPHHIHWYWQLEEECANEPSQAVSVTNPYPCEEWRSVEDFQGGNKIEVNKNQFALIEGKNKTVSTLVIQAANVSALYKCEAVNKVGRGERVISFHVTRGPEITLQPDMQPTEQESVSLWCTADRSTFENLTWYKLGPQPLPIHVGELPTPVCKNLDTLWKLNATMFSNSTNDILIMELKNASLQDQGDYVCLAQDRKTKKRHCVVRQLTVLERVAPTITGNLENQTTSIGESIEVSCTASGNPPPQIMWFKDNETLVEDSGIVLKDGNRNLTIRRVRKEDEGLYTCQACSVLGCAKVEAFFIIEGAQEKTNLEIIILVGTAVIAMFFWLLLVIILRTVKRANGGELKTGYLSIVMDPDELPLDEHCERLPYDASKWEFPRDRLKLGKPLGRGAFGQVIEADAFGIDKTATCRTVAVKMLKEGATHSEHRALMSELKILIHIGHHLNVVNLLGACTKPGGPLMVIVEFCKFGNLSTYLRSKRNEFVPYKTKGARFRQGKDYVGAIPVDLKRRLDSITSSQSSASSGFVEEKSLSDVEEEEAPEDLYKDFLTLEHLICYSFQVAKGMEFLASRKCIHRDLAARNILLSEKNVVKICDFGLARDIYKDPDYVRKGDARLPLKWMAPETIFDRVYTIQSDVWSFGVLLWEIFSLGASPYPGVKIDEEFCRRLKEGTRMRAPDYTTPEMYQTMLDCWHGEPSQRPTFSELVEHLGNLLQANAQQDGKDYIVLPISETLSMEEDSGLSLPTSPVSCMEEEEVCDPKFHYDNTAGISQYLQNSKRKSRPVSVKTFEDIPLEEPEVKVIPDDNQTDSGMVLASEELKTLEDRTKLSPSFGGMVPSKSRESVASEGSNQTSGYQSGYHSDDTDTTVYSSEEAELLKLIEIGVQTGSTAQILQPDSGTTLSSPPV

This test has as its target Vascular endothelial growth factor receptor 2 (Homo sapiens) (UniProt P35968). Description: VEGFR2 inhibitors, primary assay, biochemical, Homo sapiens, LANCE Ultra TR-FRET, NPC library (AID 1117353). To be noted: LANCE Ultra TR-FRET kinase assay; at 20 µM (top of the series).
As for `O=c1c(-c2ccccc2)c1-c1ccccc1`, the inhibition (in general, the change of the read-out against control, counted positive when it falls) was 28.3%.
With `CCCCC1C(=O)N(c2ccccc2)N(c2ccc(O)cc2)C1=O` (configuration not stated), the inhibition is 29.1%.
Take `C[n+]1c2cc(N)ccc2cc2ccc(N)cc21` (tested in a mixture with another compound): the inhibition is -22%.
In the case of `Cc1cc(O)c2ccccc2c1O`, the inhibition was 50% (active).
With `Oc1c(Cl)cc(Cl)c2cccnc12` the figure was -23.4%.
As for `COC(=O)c1nc(Cl)c(Cl)nc1N`, the inhibition is 6.09%.
Turning to `CC[C@@]1(O)C(=O)OCc2c1cc1n(c2=O)Cc2c-1nc1ccccc1c2/C=N/OC(C)(C)C`, the inhibition is 18.1%.
For the compound `CCN(CC)CCNc1ccc(CO)c2sc3ccccc3c(=O)c12`, the inhibition was 7.72%.
Consider `CC(C)(C)C1CCC(CC2=C(O)c3ccccc3C(=O)C2=O)CC1` (configuration not stated), for which the inhibition is -21.1%.
Regarding `C[C@@]12C(=O)OC(=O)[C@]1(C)C1CCC2O1`, the inhibition is -15.1%.
The same measure for `Oc1c(Cl)cc(Cl)cc1Sc1cc(Cl)cc(Cl)c1O`: 60.4% (active).
Regarding `COc1cc([C@@H]2c3cc4c(cc3[C@H](O)[C@H]3COC(=O)[C@H]23)OCO4)cc(OC)c1OC`, the inhibition was 28.2%.
As for `Cc1cc(C)c(/C=C2\C(=O)Nc3ccccc32)[nH]1`, the inhibition was 98.7% (active).
As for `COc1ccc(-c2nc3ccc(C4=NNC(=O)CC4C)cc3[nH]2)cc1` (configuration not stated), the inhibition was -36.5%.
As for `CC[C@]1(O)C[C@H]2CN(CCc3c([nH]c4ccccc34)[C@@](C(=O)OC)(c3cc4c(cc3OC)N(C=O)[C@H]3[C@@](O)(C(=O)OC)[C@H](OC(C)=O)[C@]5(CC)C=CCN6CC[C@]43[C@@H]65)C2)C1`, the inhibition was -11.3%.
Consider `CC(C)C[C@H](NC(=O)[C@H](CCc1ccccc1)NC(=O)CN1CCOCC1)C(=O)N[C@@H](Cc1ccccc1)C(=O)N[C@@H](CC(C)C)C(=O)[C@@]1(C)CO1`, for which the inhibition was 21.4%.
As to `Nc1ccc2cc3ccc(N)cc3nc2c1`, the inhibition was -25.5%.
As to `COc1cc2c(c(OC)c1OC)-c1ccc(OC)c(=O)cc1[C@@H](NC(C)=O)CC2`, the inhibition was -20.7%.
In the case of `O=C(O)c1ccc(-n2nc(-c3ccccc3O)nc2-c2ccccc2O)cc1`, the inhibition was -16.1%.
For the compound `CCCCCCCCCCCCCCCC[n+]1ccccc1`, the inhibition was -114%.
In the case of `CCCCc1oc2ccccc2c1C(=O)c1cc(I)c(OCCN(CC)CC)c(I)c1`, the inhibition was 22.9%.
Turning to `COc1c(C)c2c(c(O)c1C/C=C(\C)CCC(=O)OCCN1CCOCC1)C(=O)OC2`, the inhibition was -1.65%.
Regarding `CC[C@@H]([C@H](C)O)n1ncn(-c2ccc(N3CCN(c4ccc(OC[C@@H]5CO[C@@](Cn6cncn6)(c6ccc(F)cc6F)C5)cc4)CC3)cc2)c1=O`, the inhibition is 22.9%.
In the case of `COC(=O)Nc1nc2ccc(C(=O)c3ccccc3)cc2[nH]1`, the inhibition was 74.1% (active).
As for `Nc1nc(=S)c2[nH]cnc2[nH]1`, the inhibition was -5.99%.
Regarding `O=C(Nc1ccc([N+](=O)[O-])cc1Cl)c1cc(Cl)ccc1O`, the inhibition is 5.08%.
For `CCN(CC)CCOc1ccc(/C(=C(\Cl)c2ccccc2)c2ccccc2)cc1`, the inhibition was -7.53%.
As for `Cc1cc2c(C(C)C)c(O)c(O)c(C=O)c2c(O)c1-c1c(C)cc2c(C(C)C)c(O)c(O)c(C=O)c2c1O`, the inhibition is -2.11%.
For `O=[N+]([O-])c1ccc(O)c2ncccc12`, the inhibition is 11.1%.
With `Cc1cc(C2CCCCC2)n(O)c(=O)c1` the figure was 4.72%.
Regarding `CCC1=C[C@@H]2CN(C1)Cc1c([nH]c3ccccc13)[C@@](C(=O)OC)(c1cc3c(cc1OC)N(C)[C@H]1[C@@](O)(C(=O)OC)[C@H](OC(C)=O)[C@]4(CC)C=CCN5CC[C@]31[C@@H]54)C2`, the inhibition was -20.3%.
As to `Cn1cnc([N+](=O)[O-])c1Sc1ncnc2nc[nH]c12`, the inhibition was -18.2%.
With `CC[C@]1(O)C[C@@H]2CN(CCc3c([nH]c4ccccc34)[C@@](C(=O)OC)(c3cc4c(cc3OC)N(C)[C@H]3[C@@](O)(C(=O)OC)[C@H](OC(C)=O)[C@]5(CC)C=CCN6CC[C@]43[C@@H]65)C2)C1` the figure was -21.1%.
`COc1cc2nc(N3CCN(C(=O)c4ccco4)CC3)nc(N)c2cc1OC`: the inhibition was -41.4%.
For `CCCN(CCC)C(=O)C(CCC(=O)OCCCN1CCN(CCOC(=O)Cc2c(C)n(C(=O)c3ccc(Cl)cc3)c3ccc(OC)cc23)CC1)NC(=O)c1ccccc1` (configuration not stated), the inhibition was -17.9%.
Turning to `C=CC(=O)Nc1cc2c(Nc3ccc(F)c(Cl)c3)ncnc2cc1OCCCN1CCOCC1`, the inhibition was 98.7% (active).
For the compound `CSc1ccc2c(c1)C(N1CCN(C)CC1)Cc1ccccc1S2` (configuration not stated), the inhibition is -11.8%.
